Assay results reported in PubChem BioAssay.
Inconclusive results are not listed. For some of these results: Potency and affinity values are given separately. Calls of active or inactive are those of the source. Unless noted, the rule behind the calls is not given here.

What was measured:
[1] = antimalarial activity against Dd2 strain (AID 2302;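 active = growth inhibition above 50% at the single 2 µM test dose, taken to imply half-maximal potency below 2 µM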;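 note: 0% = DMSO untreated growth and 100% = chloroquine plus artemisinin killed control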); conditions: P. falciparum Dd2 in RBCs, LDH growth readout, 72 h; at 2 µM; stronger effect = higher value
[2] = HepG2 cytotoxicity, primary screen, cytotoxicity control for P. falciparum antimalarial project, cell-based, ATP luminescence (AID 2303;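 active = inhibition above 50%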;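 note: 0% = DMSO wells and 100% = digitonin-killed cells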); conditions: HepG2 viability, 24-48 h, at 10 µM, stronger effect = higher value
[3] = target: L-lactate dehydrogenase (Plasmodium falciparum (isolate CDC / Honduras)) (UniProt Q27743); experiment: PfLDH activity inhibition – cell lysate, 3D7 strain, counter-screen for P. falciparum growth inhibition project (AID 2304);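 note: 0% = vehicle and 100% = reference inhibitor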; conditions: P. falciparum 3D7 crude extract, LDH APAD/NBT absorbance; at 2 µM; stronger effect = higher value
[4] = inhibition of 3D7 malaria parasite growth – strain 3D7 (AID 2306);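 note: 0% = DMSO wells and 100% = chloroquine plus artemisinin control wells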; conditions: P. falciparum 3D7 erythrocytic growth, LDH absorbance, 72 h; at 2 µM; stronger effect = higher value
[5] = target: Protein kinase 7 (PK7), Plasmodium falciparum 3D7 (PF3D7_0213400) (UniProt Q7YTF7); experiment: inhibition of Plasmodium PK7 catalytic activity – biochemical, TCAMS antimalarial set, Kinase-Glo luminescence (AID 1159587); conditions: recombinant PfPK7, Kinase-Glo ATP depletion luminescence
[6] = target: Calcium-dependent protein kinase 4 (Plasmodium falciparum (isolate 3D7)) (UniProt Q8IBS5); experiment: PfCDPK4 kinase inhibitors, biochemical, TCAMS library (AID 1159588; cut-off not given, nearly all actives have IC50 up to about 0.91 µM); conditions: recombinant PfCDPK4, Kinase-Glo ATP depletion luminescence
[7] = protection of motor neurons from glutamate death, cell-based, TUNEL DNA degradation staining, MNGlu (AID 1594); conditions: glutamate-induced death, at 1 µM, stronger effect = higher value

Sequence of L-lactate dehydrogenase (Plasmodium falciparum (isolate CDC / Honduras)) (Q27743 whole entry, looked up): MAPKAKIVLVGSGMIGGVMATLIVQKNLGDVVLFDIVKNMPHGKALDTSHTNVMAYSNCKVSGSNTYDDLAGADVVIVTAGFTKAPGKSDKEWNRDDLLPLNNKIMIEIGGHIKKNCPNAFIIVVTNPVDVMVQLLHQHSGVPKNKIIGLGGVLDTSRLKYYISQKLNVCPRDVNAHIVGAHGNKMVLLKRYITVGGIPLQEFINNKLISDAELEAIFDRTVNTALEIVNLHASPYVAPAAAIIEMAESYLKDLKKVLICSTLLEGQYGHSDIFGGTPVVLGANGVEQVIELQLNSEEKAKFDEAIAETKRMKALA
Sequence of Calcium-dependent protein kinase 4 (Plasmodium falciparum (isolate 3D7)) (Q8IBS5 whole entry, looked up): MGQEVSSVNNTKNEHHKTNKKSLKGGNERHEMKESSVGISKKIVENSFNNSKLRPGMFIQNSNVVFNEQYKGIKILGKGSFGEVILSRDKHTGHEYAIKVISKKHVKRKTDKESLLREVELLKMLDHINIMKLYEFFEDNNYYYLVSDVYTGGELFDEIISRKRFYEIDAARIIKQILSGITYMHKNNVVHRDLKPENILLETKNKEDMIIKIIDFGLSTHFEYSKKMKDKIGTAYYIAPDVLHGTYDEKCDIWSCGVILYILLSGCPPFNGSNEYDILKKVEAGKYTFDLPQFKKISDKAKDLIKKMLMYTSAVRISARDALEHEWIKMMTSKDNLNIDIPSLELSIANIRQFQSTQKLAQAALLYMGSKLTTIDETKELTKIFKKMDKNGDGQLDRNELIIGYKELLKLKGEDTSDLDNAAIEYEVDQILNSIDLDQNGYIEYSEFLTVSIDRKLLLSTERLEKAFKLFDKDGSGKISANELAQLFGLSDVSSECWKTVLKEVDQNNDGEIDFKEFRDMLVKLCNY
Sequence of Protein kinase 7 (PK7), Plasmodium falciparum 3D7 (PF3D7_0213400) (Q7YTF7 1-343): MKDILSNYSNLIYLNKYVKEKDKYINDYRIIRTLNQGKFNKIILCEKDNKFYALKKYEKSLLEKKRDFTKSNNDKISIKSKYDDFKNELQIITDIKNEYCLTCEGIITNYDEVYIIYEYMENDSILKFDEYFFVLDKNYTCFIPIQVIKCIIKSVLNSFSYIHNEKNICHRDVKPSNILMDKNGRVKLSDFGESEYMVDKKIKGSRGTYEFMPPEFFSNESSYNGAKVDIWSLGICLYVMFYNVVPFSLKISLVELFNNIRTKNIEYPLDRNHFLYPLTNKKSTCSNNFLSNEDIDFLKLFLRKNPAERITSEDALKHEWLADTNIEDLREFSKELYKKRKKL

For `C[C@@H]1C[C@@H]([C@H](O)CC2CC(=O)NC(=O)C2)C(=O)[C@@H](C)C1`, the growth inhibition [1] was 87% (active), the inhibition [2] was 46% (inactive) and the inhibition [3] was -5% (inactive). The growth inhibition [4] was 96% (active), the outcome [5] was “inactive” and the outcome [6] was “inactive”.
For `CC(CCc1ccccc1)NC(C)C(O)c1ccc(O)cc1` (configuration not stated), the protection [7] was 40% (active).
